# Source: PubChem BioAssay
# Pf growth 48h = P. falciparum growth inhibition at 48 hours (one generation); P. falciparum luciferase growth in erythrocytes, 48 h; Potency, µM (highest dose often 28.7 µM), without a hit: at the highest dose activity change, negative = inhibition, hits mostly inhibitors; 310,000 tested, 5.9% active; AID 504832; further: on the % scale 0 is the no-effect control and ±100 the full control effect
#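 Cell-based growth assay: transgenic P. falciparum expressing firefly luciferase, cultured in red cells within RPMI 1640 containing 0.5% w/v Albumax, 24 mM bicarbonate and gentamycin. A drop in luciferase activity indicates inhibition.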
# Pf growth 96h = P. falciparum growth inhibition at 96 hours; P. falciparum luciferase reporter growth, 96 h; Potency, µM (series often up to 28.7 µM), inactives show at the highest dose activity change, negative = inhibition, most hits filed as inhibitors; 320,000 tested, 6.9% active; AID 504834; further: on the % scale 0 is the no-effect control and ±100 the full control effect
#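 Two parasite generations (96 h, 37 C, 5% CO2) of compound exposure in infected erythrocytes (0.05% parasitemia, 2% hematocrit). Luciferase-reporter P. falciparum; decreased luminescence indicates inhibited growth, aimed at apicoplast-acting delayed death.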
# AmpC inh detg = AmpC beta-lactamase inhibition with detergent present; AmpC hydrolysis of nitrocefin, absorbance 480 nm, 0.01% Triton; 370,000 tested, 0.041% active; P00811; AID 485294; Potency, µM (top dose mostly 114 µM), for the others: at the highest dose activity change, negative = inhibition, most hits filed as inhibitors;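 further: 0% = no-compound wells and -100% = no-enzyme wells; nearly all actives have a fitted effect of over 25% in size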
# Target sequence (P00811 whole entry, looked up): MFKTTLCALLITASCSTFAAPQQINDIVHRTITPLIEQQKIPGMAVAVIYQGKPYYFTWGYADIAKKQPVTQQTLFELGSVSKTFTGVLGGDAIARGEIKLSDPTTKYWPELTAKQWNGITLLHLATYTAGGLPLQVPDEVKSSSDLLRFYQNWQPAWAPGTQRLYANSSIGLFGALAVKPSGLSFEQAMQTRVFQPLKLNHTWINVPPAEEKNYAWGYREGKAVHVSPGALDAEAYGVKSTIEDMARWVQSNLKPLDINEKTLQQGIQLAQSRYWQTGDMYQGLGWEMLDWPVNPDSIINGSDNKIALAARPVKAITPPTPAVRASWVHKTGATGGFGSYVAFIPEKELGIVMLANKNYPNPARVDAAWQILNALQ
#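 AmpC (5.3 nM in the dispensed reagent) in 20 mM phosphate pH 7.0 with 0.01% (detergent screen) or 0.0001% Triton X-100 was preincubated with compounds for 15 min at room temperature. Nitrocefin was then added from an 800 uM solution, and hydrolysis was followed at 480 nm.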
# SARS PLP yeast = inhibitors of SARS-CoV papain-like protease in yeast. Potency, µM (series often up to 32.9 µM), inactives show at the top dose activity, positive = growth rescue, actives largely listed as activators. AID 485353. S. cerevisiae expressing SARS-CoV PLpro, growth rescue. 330,000 tested, 0.19% active; calls by dose curve; further: 0% is about no effect; nearly all actives have a fitted effect of over 55% in size
# AmpC inh no detg = inhibitors of E. coli AmpC beta-lactamase without detergent | P00811 | 330,000 tested, 0.52% active | Potency, µM (highest dose often 57.1 µM), without a hit: at the highest dose activity change, negative = inhibition, usual class: inhibitors | AID 485341 | AmpC nitrocefin hydrolysis, absorbance 480 nm, 0.0001% Triton;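 further: plate controls were no compound for no effect and no enzyme for full effect; nearly all actives have a fitted effect of over 20% in size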
#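 AmpC (5.3 nM in the dispensed reagent) in 20 mM phosphate pH 7.0 with 0.01% (detergent screen) or 0.0001% Triton X-100 was preincubated with compounds for 15 min at room temperature. Nitrocefin was then added from an 800 uM solution, and hydrolysis was followed at 480 nm.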
# Sm TGR block = inhibitors of Schistosoma mansoni thioredoxin glutathione reductase | 360,000 tested, 3% active | Potency, µM (series often up to 114 µM), for inactives: at the highest dose activity change, negative = inhibition, most hits filed as inhibitors | AID 485364 | Q962Y6 | purified TGR, DTNB reduction, TNB absorbance 405 nm; further: on the % scale 0 is the no-effect control and ±100 the full control effect; nearly all actives have a fitted effect of over 60% in size
#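 Kinetic colorimetric format: TGR-catalysed, NADPH-driven DTNB reduction monitored via TNB absorbance. Enzyme dispensed at 20 nM; compound exposure 15 min at room temperature before reaction start.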
# * = called active by the depositor; u = inconclusive; x = no result shown; [ ] = another dose, or the depositor's remark. Most compounds without a hit are left out; they make up all but 12% or so of the library. Unless noted, the call rests on the fitted dose curve; in most records, active means well fitted curve in the direction sought with a large enough effect; inconclusive means small, poorly fitted or top-dose-only effect, or another doubt; inactive means no such curve, though single readings can be large; an effect the other way counts as inactive or inconclusive. Potency means the concentration at half of the fitted maximal effect.
SMILES,Pf growth 48h,Pf growth 96h,AmpC inh detg,SARS PLP yeast,AmpC inh no detg,Sm TGR block
O=C(CCS(=O)(=O)c1cc(Br)cc2c1N(C(=O)C1CC1)CC2)Nc1ccc(F)cc1,x,x,9.0%,x,x,6.9%
Cc1ccccc1-c1nc(CN2CCC(C(=O)N3CCC(C(N)=O)CC3)CC2)c(C)o1,-4.5%,u,u,2.1%,11.2µM*,-20.2%
CC1NC(=O)NC1CCCCCC(=O)NCCc1ccccc1 (configuration not stated),-29.4%,x,-13.5%,2.4%,87.8%,31.6µM*
Cc1cc(C)c(NC(=S)N(CCc2ccncc2)C(C)C)c(C)c1,10.4µM*,-7.2%,-7.5%,-1.3%,25.6%,-5.2%
COC(=O)c1nnn(-c2cccc(C)c2)c1N,x,x,-3.7%,x,x,1.1%
O=S(=O)(Nc1ccc(F)c(Cl)c1)c1ccc(Br)s1,x,x,0.9%,x,x,-33.0%
CCN1CC2=C(OC(N)=C(C#N)C2c2cccs2)/C(=C\c2cccs2)C1 (configuration not stated),x,9.28µM*,u,10.6%,-25.8%,-20.6%
COC(=O)c1ccccc1NC(=O)N1CCN(c2ccc(F)cc2)CC1,-8.6%,4.15µM*,-4.4%,-0.3%,-8.0%,16.4%
COCCN1C(=O)N[C@@H](c2ccc(Br)cc2)C(C(=O)OC)=C1C,-21.9%,u,-14.2%,-13.5%,-10.4%,0.3%
Cc1cc(C)cc(N(CC(=O)Nc2ccccc2-c2ccccc2)S(=O)(=O)c2ccccc2)c1,1.8%,u,-4.2%,-11.3%,-15.2%,0.1%
CCCCN(C(=O)CCC(=O)Nc1cc(C)on1)C(C(=O)NC1CCCC1)c1ccccc1OCC (configuration not stated),14.7µM*,16.4%,0.0%,-1.2%,58.7%,15.5%
Cc1nc(N2CCOCC2)c2c(C(=O)N(C)c3ccccc3)c(C)oc2n1,x,x,17.7%,x,x,3.0%
CCCCn1c(SCC(=O)NCc2ccco2)nc2ccccc2c1=O,x,-42.2%,u,-3.3%,-26.2%,-20.0%
Cc1cc(N2CCC(C(=O)Nc3ccc(F)cc3)CC2)nc(-c2ccccc2)n1,-15.3%,x,-10.9%,-7.9%,46.6%,-24.2%
N=C(N)SCc1ccccn1,u,0.0%,6.8%,12.4%,-9.7%,1.5%
COc1ccc(S(=O)(=O)N2CCOCC2)cc1NC(=O)c1cc(C)oc1C,u,11.7µM*,-2.3%,1.3%,-12.5%,-13.7%
O=c1nc(N2CCCC2)nc(Nc2ccccc2)[nH]1,-0.2%,14.7µM*,-1.3%,0.5%,-5.0%,-2.2%
Cc1cccc(C(C)n2nnc3ccccc32)c1O (configuration not stated),14.7µM*,10.4µM*,-14.1%,-2.0%,-27.3%,0.3%
CC(=O)NCc1ccc(C(=O)CSc2nnc(-c3ccncc3)n2Cc2ccccc2)o1,5.0%,-22.0%,-12.2%,2.2%,69.8%,35.5µM*
COc1ccc(OC)c(Nc2sc(C(=O)c3ccccc3)c(N)c2S(=O)(=O)c2ccccc2)c1,x,x,5.1%,x,x,0.9%
CCN(CC)Cc1c[nH]c2c(C(=O)OC)cccc12,-0.3%,2.62µM*,-9.2%,11.3%,-1.8%,-0.2%
COc1cc(S(=O)(=O)N2CCC(c3nc4ccccc4s3)CC2)ccc1S(=O)(=O)NC1CCCC1,u,9.28µM*,-8.1%,1.3%,-15.5%,5.3%
NC(=O)c1cccc2ccccc12,10.7%,31.5%,-5.9%,-0.1%,-8.6%,-6.8%
O=C(CN1CCNCC1)Nc1ccccc1Cl,x,u,-4.0%,1.3%,-23.2%,7.3%[11.4 µM]
CCn1c(=O)c2c(nc3n2CCCN3Cc2ccccc2)n(C)c1=O,u,-16.0%,1.6%,2.1%,7.2%,0.3%
SMILES,Pf growth 48h,Pf growth 96h,AmpC inh detg,SARS PLP yeast,AmpC inh no detg,Sm TGR block
CCOC(=O)N1CCc2c(sc3c2c(=O)n(Cc2ccccc2)c(=O)n3CC(=O)Nc2ccccc2F)C1,x,x,2.5%,x,x,-5.4%
CCOc1ccc(Br)cc1S(=O)(=O)Nc1cccc(S(=O)(=O)N(C)c2ccccc2)c1,1.2%,11.6%,-12.1%,3.8%,-0.2%,8.1%
Cc1cccc(NC(=O)CSc2nc3ccccc3nc2N2CCCCC2)c1,13.1µM*,u,-13.9%,-5.3%,-33.1%,-18.1%
C/C(=N\NC(=O)CC(C)C)c1ccc(Cl)c(Cl)c1,36.5%,u,-1.3%,-2.6%,-2.7%,0.5%
O=C(NC(=S)Nc1ccc(N2CCCCC2)cc1)c1cccs1,u,u,0.6%,-16.2%,-56.7%,39.8µM*
COC(=O)C(C)Sc1ncnc2c1c(-c1ccccc1)cn2-c1ccc(F)cc1 (configuration not stated),x,x,11.2%,x,x,3.2%
Cc1c(Cl)cccc1NC(=O)NCc1ccccn1,-6.2%,-3.5%,5.9%,-8.2%,1.0%,39.8µM*
C/C(=N/NC(=O)CNC(=O)c1ccccn1)c1cccc([N+](=O)[O-])c1,13.5%,20.5%,-8.3%,0.6%,-23.8%,20µM*
COc1cc(C(CC(=O)Nc2ccc(C)cn2)N2Cc3ccccc3C2=O)cc(OC)c1OC (configuration not stated),-19.8%,-17.4%,6.9%,-0.8%,-4.7%,8.8%
O=C(CN(C1CCCCC1)S(=O)(=O)c1ccc(Cl)cc1)NCCCO,-13.6%,u,-18.6%,0.5%,32.9%,-1.3%
COc1ccccc1N1CCN(C2CCCN(Cc3cccc(O)c3)C2)CC1 (configuration not stated),u,1.17µM*,u,-7.9%,-27.8%,-13.1%
OCC[n+]1ccc(/C=C/c2c[nH]c3ccccc23)cc1,0.586µM*,u,-5.9%,-11.0%,-18.1%,-7.5%
O=C(CC1CCCCC1)c1c(O)c2ccccc2oc1=O,1.8%,-5.0%,3.0%,-21.2%,-19.3%,50.1µM*
Cc1cc(N)c2cc(NC(=O)Nc3ccc4nc(C)cc(N)c4c3)ccc2n1,1.2µM*,u,x,x,x,x
Cc1ccc2cc(CCNC(=O)C(C)C)c(=O)[nH]c2c1,20.0%,8.6%,u,1.4%,-93.2%,-0.4%
CCOc1cc(C(=O)NCc2ccc(C)cc2)ccc1OCC(=O)N1CCOCC1,2.5%,-6.1%,-13.6%,0.3%,10.0%,5.6%
CC1CCCCC12NC(=O)N(CC(=O)NC(=O)Nc1ccc3c(c1)OCCO3)C2=O (configuration not stated),104.6%,62.6%,-10.5%,-0.5%,-1.6%,70.8µM*
O=S(=O)(NCc1cccs1)c1ccc(Cl)s1,2.4%,7.38µM*,2.3%,-7.6%,-25.0%,-1.0%
CCOC(=O)C(NS(=O)(=O)c1ccccc1)(C(F)(F)F)P(=O)(OC(C)C)OC(C)C (configuration not stated),x,-23.5%,-11.8%,-1.4%,-0.8%,35.5µM*
Nc1nc(NS(=O)(=O)c2ccc(Cl)cc2)nn1-c1ccccc1,10.8%,43.2%,-3.1%,0.5%,-12.2%,-4.5%
